# Source: PubChem (National Center for Advancing Translational Sciences (NCATS))
# Gal4-VP16 FLuc – VP16 counterscreen qHTS for inhibitors of ROR gamma transcriptional activity; Potency, µM (series often up to 53.6 µM), actives largely listed as inhibitors; 310,000 tested, 3.5% active; Drosophila S2 Gal4-VP16 UAS-luciferase, luminescence, 20 h; AID 2546, 2010;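 also: Gal4-VP16 expression switched on by copper sulfate through the metallothionein promoter; nearly all actives have a fitted effect of over 50% in size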
# MBNL1-CUG inh – qHTS Assay for Inhibitors of MBNL1-poly(CUG) RNA binding. Muscleblind-like protein 1 (Homo sapiens), Q9NR56. TR-FRET MBNL1-His/biotin-(CUG)12 binding, 665/545 ratio. Potency, µM (highest dose often 57.5 µM), actives largely listed as inhibitors. 280,000 tested, 0.036% active; active = well fitted inhibition curve with a large enough effect in the signal ratio, with a control signal flat, not every such curve was filed as active; inconclusive = small, poorly fitted or top-dose-only effect, or effect the other way, or a change in a side signal; inactive = no such curve, though single readings can be large or run the other way; the % refers to the signal ratio
#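 Ratiometric TR-FRET (665 over 545 nm, excitation 340 nm) tracks disruption of MBNL1-His/biotin-(CUG)12 complex after 60 min at room temperature, with compounds at 92 nM to 58 uM final.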
# RORgamma inh – qHTS for inhibitors of ROR gamma transcriptional activity; Drosophila S2 Gal4-RORgamma UAS-luciferase reporter, 20 h; 310,000 tested, 5.4% active; Potency, µM (titrated, usually from 53.6 µM), most hits filed as inhibitors; AID 2551, 2010; Nuclear receptor ROR-gamma (Mus musculus), P51450; also: nearly all actives have a fitted effect of over 60% in size
#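 Luciferase reporter read in Schneider cells carrying Gal4-RORγ (mouse) and UAS-Photinus luciferase; cells given compound 1 h before 700 uM copper sulfate induction, then incubated 20 h at ambient temperature.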
# Six1-Eya2 inh – qHTS Assay for Inhibitors of the Six1/Eya2 Interaction. Homeobox protein SIX1 (Homo sapiens) + Protein phosphatase EYA2 (Homo sapiens), …. AlphaScreen GST-Six1/His-Eya2 binding, biochemical; stronger effect = lower value. activity change, % (no concentration beside the values). 360,000 tested, 0.56% active; in the data active = activity change below about -65%; inconclusive = mostly about -30% to -63%
# Target sequence (O00167 whole entry, looked up): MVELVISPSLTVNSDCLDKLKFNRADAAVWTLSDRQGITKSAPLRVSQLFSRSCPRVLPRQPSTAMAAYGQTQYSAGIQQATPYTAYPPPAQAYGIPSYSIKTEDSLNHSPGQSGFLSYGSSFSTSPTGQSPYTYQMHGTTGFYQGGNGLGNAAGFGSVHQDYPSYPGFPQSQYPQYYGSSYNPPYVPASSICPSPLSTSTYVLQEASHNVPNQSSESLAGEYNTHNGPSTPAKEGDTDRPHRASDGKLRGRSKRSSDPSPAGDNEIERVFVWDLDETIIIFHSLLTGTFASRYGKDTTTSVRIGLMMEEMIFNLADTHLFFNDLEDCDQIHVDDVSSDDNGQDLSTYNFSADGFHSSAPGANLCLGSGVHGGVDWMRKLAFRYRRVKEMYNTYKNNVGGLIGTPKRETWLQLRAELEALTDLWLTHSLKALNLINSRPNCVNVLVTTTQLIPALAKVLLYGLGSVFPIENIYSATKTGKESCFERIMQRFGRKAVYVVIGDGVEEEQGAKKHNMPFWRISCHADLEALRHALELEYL
# Target sequence (Q15475 whole entry, looked up): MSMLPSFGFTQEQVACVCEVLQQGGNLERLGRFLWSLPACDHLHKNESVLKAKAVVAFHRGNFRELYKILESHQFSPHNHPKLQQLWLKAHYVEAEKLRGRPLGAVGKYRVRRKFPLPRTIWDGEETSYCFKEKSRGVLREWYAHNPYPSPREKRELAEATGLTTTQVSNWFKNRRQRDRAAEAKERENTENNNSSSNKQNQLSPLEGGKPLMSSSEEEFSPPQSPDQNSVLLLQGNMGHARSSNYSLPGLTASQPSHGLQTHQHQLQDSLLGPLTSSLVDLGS
#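 Compounds are tested against tagged Six1 and Eya2 proteins bridged by glutathione donor and nickel acceptor beads; after a one-hour incubation at 37 °C without light, AlphaScreen emission is recorded.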
# CBFb-RUNX1 inh – qHTS Assay for Compounds Blocking the Interaction Between CBF-beta and RUNX1 for the Treatment of Acute Myeloid Leukemia. Runt-related transcription factor 1 (Homo sapiens) + Core-binding factor subunit beta …. AlphaScreen CBFb-His/RUNX1-biotin binding, biochemical. Potency, µM (highest dose often 59.8 µM), actives largely listed as inhibitors. 230,000 tested, under 10 active
#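 CBFb-His/RUNX1-biotin, 30 nM each, preincubated 20 min RT; compound 15 min RT; Ni + streptavidin beads 50 ng each, 90 min RT; AlphaScreen read.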
# CtBP-E1A blk – qHTS Assay for Inhibitors of the CtBP/E1A Interaction; CtBP / adenovirus E1A interaction (AlphaScreen); AlphaScreen GST-E1A/His-CtBP binding, 1536-well; stronger effect = lower value; activity change, % (test concentration not listed); 340,000 tested, 0.49% active; in the data active = activity change below about -65%; inconclusive = mostly about -30% to -63%
#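 AlphaScreen with 125 nM GST-E1A and 125 nM His-CtBP (5X stocks) in Tris pH 8.0, 300 mM NaCl, BSA, Tween 20, TCEP. Compounds preincubated 2 h at 37 deg C, then glutathione donor/nickel acceptor beads added for 1 h at 37 deg C in dark.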
# Numbers stand for hits; – = inactive; ? = inconclusive; · = no result shown; [ ] = another dose, or the depositor's remark. In the library only some 5.5% were active in any assay of this set; here they are far more common. Unless noted, calls follow the shape of the dose curve; as a rule, active = well fitted curve in the direction sought with a large enough effect; inconclusive = small, poorly fitted or top-dose-only effect, or another doubt; inactive = no such curve, though single readings can be large; an effect the other way counts as inactive or inconclusive.
SMILES,Gal4-VP16 FLuc,MBNL1-CUG inh,RORgamma inh,Six1-Eya2 inh,CBFb-RUNX1 inh,CtBP-E1A blk
CCC1=NN(C(=O)c2ccc(Cl)cc2)C(O)(c2ccc(C)cc2)C1 (centres undefined),25µM,–,18µM,–,·,–
Nc1ccn([C@@H]2O[C@H](C(=O)NCC(F)(F)F)[C@@H](O)[C@H]2O)c(=O)n1,·,·,·,–,·,–
C=CCN=C1NN=C(c2cc(C)n(CC=C)c2C)CS1,?,–,11.2µM,–,–,–
CCc1nc2c(OCc3ccccc3C(=O)OC)cccn2c1N(C)C(=O)c1cccs1,·,·,·,–,·,–
CC(NC(=O)c1ccco1)C(=O)N1CC=C(c2ccccc2)CC1 (centres undefined),·,·,·,–,·,–
CCNC(=O)C1(C)CCCN(C(=O)c2nc(C)oc2C)C1 (centres undefined),·,·,·,–,·,–
Cc1cccc(Cn2c(NCC(C)O)nc3c2c(=O)n(C)c(=O)n3C)c1 (centres undefined),?,–,–,–,–,–
CC(c1ccccc1)n1c(-c2ccc(C(C)(C)C)cc2)n[nH]c1=S (centres undefined),7.1µM,–,7.1µM,–,·,–
O=C(N/N=C/c1cccc(Oc2ccccc2)c1)c1ccncc1,?,–,?,–,–,–
O=C(Nc1nccs1)c1ccc(-c2ccc(Cl)cc2)o1,?,–,4µM,–,–,–
Cc1c(NC(=S)N/N=C\c2ccccc2O)c(=O)n(-c2ccccc2)n1C,–,–,?,-90,?,–
CCOC(=O)c1cc(C(=O)OCC)cc(-n2cc(O)c(C(=O)OCC)n2)c1,11µM,–,?,–,–,–
Fc1ccc(-n2c(-c3ccc4c(c3)OCO4)n[nH]c2=S)cc1Cl,?,–,?,–,–,–
C=C(C)CSc1cc(C)c(C#N)c2nc3ccccc3n12,3.98µM,?,?,–,–,–
CCOC(=O)/C(=N\Nc1cc(Cl)ccc1Cl)N1CC(C)OC(C)C1 (centres undefined),–,–,–,–,–,·
Cc1ccc(C2/C(=C(\O)c3ccc4c(c3)OCCO4)C(=O)C(=O)N2CC2CCCO2)cc1 (centres undefined),–,–,–,–,·,–
Cc1sc2ncnc(NCCc3ccc(S(N)(=O)=O)cc3)c2c1C,2.5µM,?,8.9µM,–,–,–
CC1C/C(=C/c2ccccn2)C(=O)/C(=C/c2ccccn2)C1 (centres undefined),1.4µM,–,2.8µM,–,–,–
CC(NCC(O)COCc1cccs1)C1CC2CCC1C2 (centres undefined),–,–,–,–,–,–
O=C(CCl)NNC(=O)c1c(O)c2ccccc2[nH]c1=O,–,–,–,–,–,–
CN1CCN(c2cc(CNC[C@H]3O[C@@H](n4cnc5c(=O)[nH]c(N)nc54)[C@H](O)[C@@H]3O)ccc2F)CC1,·,·,·,–,·,–
CC(=O)c1ccc(OCCCC(=O)OCC(=O)N2CCN(S(=O)(=O)c3ccc(C)cc3C)CC2)cc1,·,·,·,–,·,–
COc1ccc(NC(=O)c2cc([N+](=O)[O-])ccc2O)cc1,2.8µM,?,2.2µM,–,–,·
COc1ccc(CCNC(=O)C/C(C)=N/NC(=O)C2CCCCC2)cc1OC,?,–,–,–,–,–
COc1ccccc1/C=C/C(=O)Nc1cccc(C(C)=O)c1,?,?,–,–,–,–
SMILES,Gal4-VP16 FLuc,MBNL1-CUG inh,RORgamma inh,Six1-Eya2 inh,CBFb-RUNX1 inh,CtBP-E1A blk
COc1ccc(/C=C/C(=O)Nc2cc(C)nn2-c2nc3ccccc3[nH]2)cc1,2.5µM,–,1.8µM,–,–,–
CCOc1ccc(NC(=O)COc2ccc3c(c2)CCC3)cc1OC,·,·,·,?,·,–
O=C(N/N=C/c1c(O)ccc2ccccc12)c1[nH]ncc1Br,4.5µM,–,2.5µM,-85,?,-90
Cc1ccc(OCc2n[nH]c(=S)n2-c2ccc(Cl)cc2)cc1,3.2µM,–,–[1.91 µM],–,·,–
Cn1cc(C(=O)N/N=C/C=C/c2ccccc2)ccc1=O,?,?,?,–,–,–
COc1cc([C@H]2c3[nH]c4ccccc4c3C[C@H]3C(=O)N4[C@@H](c5cc(OC)c(OC)c(OC)c5)c5[nH]c6ccccc6c5C[C@H]4C(=O)N23)cc(OC)c1OC,10µM,–,?,–,–,–
Cc1cc(C)nc(NC(=S)Nc2cccc(Cl)c2Cl)c1,1.8µM,–,0.4µM,–,–,–
Cc1ccc(S(=O)(=O)Nc2cc(Cl)ccc2-n2cncn2)cc1,·,·,·,–,·,–
COCCNC(=O)c1ccc(S(=O)(=O)N2CCCc3ccccc32)cc1,16µM,–,–,–,·,–
O=c1[nH]c(NNC(=S)NCc2ccccc2)nc2c1C1(CCCCC1)Cc1ccccc1-2,2.8µM,–,2.5µM,–,–,·
Cc1ccc(C)c(N2CCN(C(=O)c3ccc(CS(=O)Cc4cccc(Cl)c4)o3)CC2)c1 (centres undefined),–,–,–,–,·,–
O=C(O)C1C(c2ccccc2)=C1c1ccc(Br)cc1 (centres undefined),·,·,·,–,·,–
O=C1C(Cl)=C(NCCN2CCOCC2)C(=O)c2ncccc21,2.8µM,·,4.5µM,·,?,·
O=C(Nc1ccccc1)Nn1cnnc1,–,?,–,–,·,–
CCCn1c(CNS(=O)(=O)c2ccc(C)cc2)nc2ccccc21,?,–,11µM,–,–,–
CCOC(=O)/C(=N/Nc1ccc(OC)cc1)Sc1nnc(CCc2ccccc2)n1-c1ccccc1,?,?,7.1µM,–,–,–
O=C(O)C(Cc1ccccc1)N1C(=O)C=CC1=O (centres undefined),·,·,·,–,·,–
Cn1c(C(=O)c2ccccc2)nc2ccccc21,–,–,–,–,·,–
